A short description of test [1]: Quantitative High-Throughput drug screen in 47 multiple myeloma cell lines against the NCATS MIPE library collection: PE2_PLB cell viability assay (AID 1919869). Also: nearly all actives have a fitted effect of over 35% in size. Also: potency is read from the fitted curve at half-maximal effect. In outline:
(§1)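 Cells were exposed to library compounds for 48 hours, after which ATP was measured by CellTiter-Glo. Signal was taken as median relative luminescence units.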

A short description of test [2]: Quantitative High-Throughput drug screen in 47 multiple myeloma cell lines against the NCATS MIPE library collection: PCM6_Riken cell viability assay (AID 1919870). Also: nearly all actives have a fitted effect of over 30% in size. Also: potency is read from the fitted curve at half-maximal effect. In outline: as §1
The nature of test [3]: Quantitative High-Throughput drug screen in 47 multiple myeloma cell lines against the NCATS MIPE library collection: KMS11_JCRBsus cell viability assay (AID 1919873). Also: nearly all actives have a fitted effect of over 50% in size. Also: potency is read from the fitted curve at half-maximal effect. In outline: as §1
The nature of test [4]: Quantitative High-Throughput drug screen in 47 multiple myeloma cell lines against the NCATS MIPE library collection: KMS28BM_JCRB cell viability assay (AID 1919874). Also: nearly all actives have a fitted effect of over 35% in size. Also: potency is read from the fitted curve at half-maximal effect. In short, it runs like this:
as §1

A short description of test [5]: qHTS drug screen for cell cycle checkpoint inhibitors in PARPi-resistant BRCA-mutant ovarian cancer cell lines. (AID 1963452; calls by dose curve; also: potency is read from the fitted curve at half-maximal effect). The conditions noted are these: PEO1/OlaR viability, CellTiter-Glo luminescence, 96 h; for Z-AUC: stronger effect = lower value. In outline:
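PEO1, PEO4 and PEO1/OlaR ovarian cancer cells, 600 per well, exposed 96 h at 37C to a dilution series. Viability read by CellTiter-Glo luminescence, normalized to DMSO and empty wells; activity summarized as Z-AUC.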
(qHTS replaces the single test concentration by a dilution series.)

Test [6] in a line: Quantitative High-Throughput drug screen in 47 multiple myeloma cell lines against the NCATS MIPE library collection: OPM2_DSMZ cell viability assay (AID 1919872). Also: nearly all actives have a fitted effect of over 30% in size. In outline: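 Myeloma cells (500 per well) were exposed to MIPE 4.0 compounds by pin transfer and incubated 48 hours at 37C, 5% CO2. Viability was read as ATP by CellTiter-Glo luminescence, normalised to DMSO (100%) and media-only (0%) wells.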

Test [7] can be described thus: qHTS for identification of novel therapeutic agents for treatment of microphthalmiaassociated transcription factor (MiT) renal cell carcinoma (RCC) (AID 1963991; calls by dose curve; also: potency is read from the fitted curve at half-maximal effect). The conditions noted are these: CellTiter-Glo, 48 h; for z-score: stronger effect = lower value. In outline: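 Three TFE3-fusion RCC lines (UOK109, UOK124, UOK145), 500 cells/well in complete medium, were treated with MIPE 4.0 compounds for 48 hours at 37 C. Viability was by CellTiter-Glo luminescence, normalized to DMSO (100%) and empty wells (0%); curves fitted over 11 concentrations.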

A short description of test [8]: Quantitative High-Throughput drug screen in 47 multiple myeloma cell lines against the NCATS MIPE library collection: RPMI8226_ATCC cell viability assay (AID 1919871). Also: nearly all actives have a fitted effect of over 30% in size. Also: potency is read from the fitted curve at half-maximal effect. In outline: as §1
Test [9] is described as follows: qHTS profiling for inhibitors of Plasmodium falciparum proliferation (AID 504749).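 Also: 0% = DMSO vehicle and full inhibition = artemisinin control; nearly all actives have a fitted effect of over 60% in size.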 The conditions noted are these: P. falciparum in erythrocytes, SYBR Green DNA, 72 h, at 28.7 µM (top of the series). In short, it runs like this: (§2)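 Each compound contacts P. falciparum-infected red blood cells for 72 h at 37 C; lysis buffer (Tris, EDTA, saponin, Triton X, SYBR Green I) is added and fluorescence measured next morning; values normalized to controls.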

Another test deals with 3D7. The test is described as above. Conditions: P. falciparum in erythrocytes, SYBR Green DNA, 72 h; series mostly up to 28.7 µM. In outline: as §2
A further test has as its system 7G8. The description is as above. Conditions: P. falciparum in erythrocytes, SYBR Green DNA, 72 h; series mostly up to 28.7 µM. In short, it runs like this:
as §2

The test system of another test is AA1029. Described as above. Conditions: P. falciparum in erythrocytes, SYBR Green DNA, 72 h; series mostly up to 28.7 µM. In short, it runs like this: as §2
For a further test, the system named is AS120. The test is described as above. Conditions: P. falciparum in erythrocytes, SYBR Green DNA, 72 h; series mostly up to 28.7 µM. In outline: as §2
Another test relates to ATS189. The description is as above. Conditions: P. falciparum in erythrocytes, SYBR Green DNA, 72 h; series mostly up to 28.7 µM. In short, it runs like this:
as §2

A further test deals with ATS95. The description is as above. The conditions noted are these: P. falciparum in erythrocytes, SYBR Green DNA, 72 h; series mostly up to 28.7 µM. In outline: as §2
The subject of another test is C2A. Described as above. Conditions: P. falciparum in erythrocytes, SYBR Green DNA, 72 h; series mostly up to 28.7 µM. In short, it runs like this: as §2
A further test deals with CP185. The test is described as above. The conditions noted are these: P. falciparum in erythrocytes, SYBR Green DNA, 72 h; series mostly up to 28.7 µM. In outline: as §2
The next test has as its system CP191. Described as above. Conditions: P. falciparum in erythrocytes, SYBR Green DNA, 72 h; series mostly up to 28.7 µM. In short, it runs like this:
as §2

The test system of the next test is CP192. The description is as above. The conditions noted are these: P. falciparum in erythrocytes, SYBR Green DNA, 72 h; series mostly up to 28.7 µM. In outline:
as §2

The next test deals with CP194. The test is described as above. Conditions: P. falciparum in erythrocytes, SYBR Green DNA, 72 h; series mostly up to 28.7 µM. In short, it runs like this: as §2
Where [10] appears, read: measured here: PEO1 parental Z-AUC.
[11] abbreviates: TFE3-RCC UOK109 viability, measured here: UOK109 Z-AUC.
Where [12] appears, read: TFE3-RCC viability, measured here: UOK124 Z-AUC.
Setting [13] is: TFE3-RCC viability, measured here: UOK145 Z-AUC.

Each structure is given as a SMILES string. Results filed as inconclusive are left out. Activity calls are given as the source filed them. Unless noted, calls follow the shape of the dose curve; as a rule, active = well fitted curve in the direction sought with a large enough effect; inconclusive = small, poorly fitted or top-dose-only effect, or another doubt; inactive = no such curve, though single readings can be large; an effect the other way counts as inactive or inconclusive.

As to `Nc1cccc(-c2cc3c(Oc4cccc(O)c4)ncnc3[nH]2)c1`, the Potency is 14.8 µM (active) in [1], 16.6 µM (active) in test [2], 7.43 µM (active) in test [3] and 20.9 µM (active) in test [4]. Further, the Z-AUC in test [5] is -0.838 (inactive); in [5] (setting [10]), -0.58; in test [5] (measured here: PEO4 Z-AUC), -0.859.
As for `CC(C)(O)CCc1ccc(OCc2cc(-c3cccc(OC(F)F)c3)c3ncccc3c2)cc1`, the Potency result in test [1], in [2], in [6], in [3] and in [4] was “inactive” each time. Moreover, the Z-AUC in test [5] was -0.38 (inactive); in test [5] (setting [10]), 0.116; in test [5] (measured here: PEO4 Z-AUC) it was 0.147. Further, the z-score in test [7] (setting [11]) turned out to be 0.14; in test [7] (setting [12]), 0.328; in test [7] (setting [13]) it was 0.0594.
On to `CC(C)c1ccccc1Cc1cc(C(=O)Nc2ccc(S(=O)(=O)c3ccccc3C(C)(C)C)cc2)c(O)c(O)c1O`, for which the Potency in test [1] is 5.26 µM (active); in [2] it was 7.43 µM (active); in test [3] it was 5.26 µM (active); in test [4] it was 10.5 µM (active). The values for the Z-AUC in test [5], in test [5] (setting [10]) and in test [5] (measured here: PEO4 Z-AUC) were 0.413 (inactive), 0.393 and 0.535, respectively.
Regarding `COc1ccc(-c2cc3c(C)nc(N)nc3n(C3CCC(OCCO)CC3)c2=O)cn1` (stereo unspecified), the Potency in test [1] was 0.0469 µM (active); in test [2], 0.264 µM (active); in test [8] it was 0.0264 µM (active); in test [3] it was 0.0074 µM (active); in [4] it was 0.059 µM (active); in test [5] it was 0.49 µM (active). Besides, in test [7] (TFE3-RCC UOK109 viability, active = Z-AUC below -0.8 in all three lines), the Potency was 0.0118 µM (active). Moreover, the Z-AUC in [5] (setting [10]) was -1.22; in [5] (measured here: PEO4 Z-AUC) it was -1.44. Moreover, the values for the z-score in test [7] (setting [11]), in test [7] (setting [12]) and in [7] (setting [13]) were -2.89, -1.31 and -2.61, respectively.
Turning to `CCCn1c(=O)c2[nH]c(-c3cnn(Cc4cccc(C(F)(F)F)c4)c3)nc2n(CC)c1=O`, the Potency result in test [1], in [2] and in test [3] was “inactive” each time. The Potency in test [8] was 7.43 µM (active). Also, the results for the Z-AUC in [5], in test [5] (setting [10]) and in test [5] (measured here: PEO4 Z-AUC) were 1.35 (inactive), 1.45 and 1.33, respectively. The z-score in [7] (setting [11]) was determined as 0.85; in test [7] (setting [12]), 0.351; in test [7] (setting [13]), 0.744.
As to `CN1c2cc(O)c(N=NC(N)=O)cc2CC1S(=O)(=O)O` (stereo unspecified), the Potency entry (in [1]; in test [2]; in test [8]; in test [3]; in [4]; in the test with 3D7) was “inactive” each time. Besides, the Potency entry in the test with 7G8, with AA1029, with AS120, with ATS189, in the test with ATS95 and with C2A was “inactive” in each case. Also, the Potency result with CP185, with CP191, in the test with CP192 and with CP194 was “inactive” each time. Further, the results for the Z-AUC in test [5], in [5] (setting [10]) and in test [5] (measured here: PEO4 Z-AUC) were 1.01 (inactive), 0.677 and 1.13, respectively. In addition, the z-score was determined as 0.359 in test [7] (setting [11]), 0.697 in test [7] (setting [12]) and 0.51 in test [7] (setting [13]). In addition, the activity, negative = inhibition in [9] (parasite line A) was -0.188% (inactive); in [9] (parasite line B), 7.8% (inactive).

(Values after PubChem BioAssay (NCATS).)
